Source: PubChem BioAssay (Tox21)
“And” between values parts separate entries of the source, which are not always exact repeats. Identical values can stand only once. Inconclusive results are not listed. A call without a number means that no potency is given here. A structure can be active in one record and inactive in another. The source made the active and inactive calls. Calls follow the shape of the dose curve; as a rule, active = well fitted curve in the direction sought with a large enough effect in the repeat runs; inconclusive = weak or mixed curves; inactive = no such curve, though single readings can be large; an effect the other way counts as inactive or inconclusive.

Legend:
[1] = qHTS RealTime-Glo MT Cell Viability Assay in HEK293 cells - 16 hour (AID 1224872); also: nearly all actives have a fitted effect of over 50% in size; also: potency is read from the fitted curve at half-maximal effect
Outline: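 Homogeneous bioluminescent viability format in HEK293 cells (600 cells/well). Following 5 h at 37 C/5% CO2, 23 nL compound was pintooled; the signal was measured repeatedly during 40 h incubation.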

[2] = qHTS RealTime-Glo MT Cell Viability Assay in HepG2 cells - 8 hour (AID 1224873); also: nearly all actives have a fitted effect of over 55% in size
Outline: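 HepG2 cells mixed with RealTime-Glo MT reagents (NanoLuc plus cell-permeant prosubstrate) were seeded at 600 cells/well, incubated 5 h at 37 C/5% CO2, then pinned with compounds in DMSO; nonlytic luminescence tracked viability during 40 h treatment.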

[3] = qHTS RealTime-Glo MT Cell Viability Assay in HEK293 cells - 40 hour (AID 1224874); details: RealTime-Glo luminescence; max response: stronger effect = lower value; also: nearly all actives have a fitted effect of over 50% in size; also: potency is read from the fitted curve at half-maximal effect
Outline: (§1)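 Viable HEK293 cells reduce a cell-permeant prosubstrate; the product diffuses out and is consumed by NanoLuc in the medium to give light. Compounds went in after a 5 h incubation and plates were read over the treatment course.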

[4] = A CellTox Green Cytotoxicity Assay to monitor cytotoxicity in HEK293 cells - 24 hour (AID 1224875); also: series mostly up to about 77 µM; nearly all actives have a fitted effect of over 45% in size
Outline: (§2)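 Fluorescence intensity, read at 0, 8, 16, 24, 32 and 40 h of compound treatment, reflected dye binding to DNA of dead HEK293 cells; compounds (23 nL, DMSO) were added 5 h after plating cells with reagent.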

[5] = A CellTox Green Cytotoxicity Assay to monitor cytotoxicity in HepG2 cells - 16 hour (AID 1224876); also: nearly all actives have a fitted effect of over 45% in size
Outline: (§3)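 Using 1536-well format, dye-containing HepG2 suspension was seeded, allowed 5 h at 37 C/5% CO2, dosed by pintool with compounds, positive and negative controls, and imaged for fluorescence across 40 h.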

[6] = qHTS RealTime-Glo MT Cell Viability Assay in HepG2 cells - 32 hour (AID 1224877); also: nearly all actives have a fitted effect of over 55% in size; also: potency is read from the fitted curve at half-maximal effect
Outline: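 Cell number in HepG2 cultures estimated from NanoLuc luminescence generated by metabolic reduction of a prosubstrate by living cells. The homogeneous, nonlytic format allowed repeated reads at 0, 8, 16, 24, 32 and 40 h of compound exposure.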

[7] = A CellTox Green Cytotoxicity Assay to monitor cytotoxicity in HepG2 cells - 24 hour (AID 1224878); also: nearly all actives have a fitted effect of over 45% in size
Outline: as §3

[8] = qHTS RealTime-Glo MT Cell Viability Assay in HEK293 cells - 0 hour (AID 1224880); also: nearly all actives have a fitted effect of over 45% in size; also: potency is read from the fitted curve at half-maximal effect
Outline: as §1

[9] = A CellTox Green Cytotoxicity Assay to monitor cytotoxicity in HEK293 cells - 32 hour (AID 1224881); also: nearly all actives have a fitted effect of over 40% in size; also: potency is read from the fitted curve at half-maximal effect
Outline: as §2

[10] = A CellTox Green Cytotoxicity Assay to monitor cytotoxicity in HepG2 cells - 40 hour (AID 1224879); also: nearly all actives have a fitted effect of over 40% in size
Outline: as §3

| SMILES | Potency [1] | Potency [2] | max response [3] | Potency [4] | Potency [5] | Potency [6] | Potency [7] | Potency [8] | Potency [9] | Potency [10] | Potency [3] | activity change, negative = cytotoxic [6] | cytotoxicity [7] | cytotoxicity increase [9] |
| --- | --- | --- | --- | --- | --- | --- | --- | --- | --- | --- | --- | --- | --- | --- |
| CCC(Cc1c(I)cc(I)c(N)c1I)C(=O)O (stereo not given) | inactive | inactive | 3.1% (inactive) and 8.35% (inactive) | inactive | inactive | inactive | inactive | inactive | inactive |  |  |  |  |  |
| Cc1cccc(Nc2ccccc2C(=O)O)c1C | inactive | inactive |  | inactive | inactive | inactive | inactive | inactive | inactive | inactive |  |  |  |  |
| CC(=O)Nc1ccc2c(c1)Cc1cc(NC(C)=O)ccc1-2 | inactive | inactive | 1.79% (inactive) and 3.64% (inactive) | inactive | inactive | inactive | inactive | inactive | inactive |  |  |  |  |  |
| OC[C@H]1O[C@@H]2O[C@H]3[C@H](O)[C@@H](O)[C@@H](O[C@H]4[C@H](O)[C@@H](O)[C@@H](O[C@H]5[C@H](O)[C@@H](O)[C@@H](O[C@H]6[C@H](O)[C@@H](O)[C@@H](O[C@H]7[C@H](O)[C@@H](O)[C@@H](O[C@H]1[C@H](O)[C@H]2O)O[C@@H]7CO)O[C@@H]6CO)O[C@@H]5CO)O[C@@H]4CO)O[C@@H]3CO | inactive | inactive |  | inactive | inactive | inactive | inactive | inactive | inactive | inactive |  |  |  |  |
| OC[C@@H](O)[C@@H](O[C@@H]1O[C@H](CO)[C@H](O)[C@H](O)[C@H]1O)[C@H](O)[C@@H](O)CO | inactive | inactive | 5.89% (inactive) and 2.02% (inactive) | inactive | inactive | inactive | inactive | inactive | inactive |  |  |  |  |  |
| c1ccc2c(c1)[nH]c1ccccc12 | inactive | inactive | -8.89% (inactive) | inactive | inactive | inactive | inactive | inactive | inactive |  |  |  |  |  |
| CC(=O)O[C@]1(C(C)=O)CC[C@H]2[C@@H]3C=C(Cl)C4=CC(=O)CC[C@]4(C)[C@H]3CC[C@@]21C | 21.8 µM (active) | inactive |  | inactive | inactive | inactive | inactive | 2.18 µM (active) and 1.69 µM (active) | inactive |  | 21.8 µM (active) and 10.7 µM (active) |  |  |  |
| C=CN1CCCC1=O | inactive | inactive | 0.332% (inactive) and -7.88% (inactive) | inactive | inactive | inactive | inactive | inactive | inactive |  |  |  |  |  |
| Brc1nc2ccccc2s1 | inactive | inactive | 0.941% (inactive) and 3.88% (inactive) | inactive | inactive | inactive | inactive | inactive | inactive |  |  |  |  |  |
| FC(F)(F)C(Cl)Br (stereo not given) | inactive | inactive | -4.81% (inactive) and 5.64% (inactive) | inactive | inactive | inactive | inactive | inactive | inactive |  |  |  |  |  |
| CCCCCCCCCCCCCO | inactive | inactive | 3.82% (inactive) and -0.0255% (inactive) | inactive | inactive | inactive | inactive | inactive | inactive |  |  |  |  |  |
| C=CCNCC=C | inactive | inactive | 4.5% (inactive) and 4.18% (inactive) | inactive | inactive | inactive | inactive | inactive | inactive |  |  |  |  |  |
| NCCOCCO | inactive | inactive | 6.45% (inactive) and 5.26% (inactive) | inactive | inactive | inactive | inactive | inactive | inactive |  |  |  |  |  |
| Cc1ccc(S(=O)(=O)NCl)cc1 | inactive | inactive | 4.42% (inactive) and 3.53% (inactive) | inactive | inactive | inactive | inactive | inactive | inactive |  |  |  |  |  |
| O=[Se](O)O | inactive | inactive |  | inactive | inactive |  |  | inactive | 39 µM (active) |  | 17.4 µM (active) | -0.276% [at 15.8 µM] (inactive) | 4.65% [at 15.8 µM] (inactive) | -8.61% [at 15.8 µM] (inactive) |
| CCCCCCCCCCC(CO)CCCCCCCC (stereo not given) | inactive | inactive | 5.36% (inactive) and 2.58% (inactive) | inactive | inactive | inactive | inactive | inactive | inactive |  |  |  |  |  |
| c1ccc2c(c1)ccc1ncccc12 | inactive | inactive |  | inactive | inactive | inactive | inactive | inactive | inactive | inactive |  |  |  |  |
| CC1(C)C(C=C(Cl)Cl)C1C(=O)OCc1cccc(Oc2ccccc2)c1 (stereo not given) | inactive | inactive |  | inactive | inactive | inactive | inactive | inactive | inactive | inactive |  |  |  |  |
| [Na+] | inactive | inactive | 3.11% (inactive) and 3.69% (inactive) | inactive | inactive | inactive and 49 µM (active) | inactive | inactive | inactive | inactive |  |  |  |  |
| Cc1ccc(/C(=C\CN2CCCC2)c2ccccn2)cc1 | inactive | inactive | -3.85% (inactive) | inactive | inactive | inactive | inactive | inactive | inactive |  |  |  |  |  |
| CC1(C)O[C@@H]2C[C@H]3[C@@H]4C[C@H](F)C5=CC(=O)C=C[C@]5(C)[C@@]4(F)[C@@H](O)C[C@]3(C)[C@]2(C(=O)CO)O1 | inactive | inactive | -29.2% (inactive) and -4.18% (inactive) | inactive | inactive | inactive | inactive |  | inactive |  |  |  |  |  |
